# Measurements as given in PubChem BioAssay (EPA / NIEHS).
# Calls of active or inactive are those of the source. The calls were made as follows: active = hit-call score of the fitted dose curve at least 0.9, where 1 is the maximum; inactive = score below 0.9.
# Assay: CCTE_Harrill_HTTr_Viability_MCF7: CCTE's 6-hour Cell Viability Assessment for the High-Throughput Transcriptomics (HTTr) Platform, in MCF-7 cells cultured in DMEM + 10% fetal bovine serum, Harrill Lab (AID 2284010)
# Summary of the method: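 Viability measured through PI dye exclusion by high-content imaging at 6 h post-dosing.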
row,Structure (SMILES),outcome
1,CCOC(=O)C1=NOC(c2ccccc2)(c2ccccc2)C1,inactive
2,C=CCCCCCCCCC=O,inactive
3,Clc1cc(Cl)c(Cl)c(Cl)c1Cl,inactive
4,Cn1ccnc1,inactive
5,Cc1ccc([N+](=O)[O-])cc1N,inactive
6,O=C(O)C1CCC(C(=O)O)CC1 (stereo unspecified),inactive
7,CC(=O)OC/C=C(/C)CCC=C(C)C,inactive
8,CCOC(=O)C1=NN(c2ccc(Cl)cc2Cl)C(C)(C(=O)OCC)C1 (stereo unspecified),inactive
9,CC(=O)OCC=C(C)C,inactive
10,CCCCC(C=O)CC (stereo unspecified),inactive
11,C=Cc1ccc(OC(C)=O)cc1,inactive
12,O=C(O)CCCC(=O)O,inactive
13,CC(C)(O)Cc1ccccc1,inactive
14,Nc1ncnc2nc[nH]c12,inactive
15,CC1=CCC(C(C)C)C=C1 (stereo unspecified),inactive
16,O=C(O)/C=C/c1ccccc1,inactive
17,Fc1ccc(Br)cc1,inactive
18,CC(C)[N+](C)(CCOC(=O)C1c2ccccc2Oc2ccccc21)C(C)C,inactive

row,Structure (SMILES),outcome
1,CCCCOCCOC(=O)COc1ccc(Cl)cc1Cl,inactive
2,CCCCCCO,inactive
3,CC(=O)c1ccccc1O,inactive
4,CN(C)c1ccc2nc3ccc(=[N+](C)C)cc-3sc2c1,inactive
5,CCCCCCC=O,inactive
6,CC12CCC(CC1)C(C)(C)O2,inactive
7,CC(C=O)c1ccccc1 (stereo unspecified),inactive
8,CC(C)=CCl,inactive
9,CC(C)OC(=O)c1ccccc1,inactive
10,CC=CC(=O)OCC(C)C,inactive
11,O=C(Oc1ccccc1)c1ccccc1O,inactive
12,Oc1c(Cl)cc(Cl)c(Cl)c1Cl,inactive
13,CCCCOCC(C)O (stereo unspecified),inactive
14,CC(=O)/C=C/C1C(C)=CCCC1(C)C (stereo unspecified),inactive
15,CCCCCCCO,inactive
16,CCOC(=O)/C=C\C(=O)OCC,inactive
17,CC(C)(CO)C(O)C(=O)NCCCO (stereo unspecified),inactive
18,C=C(C)C1CC=C(C)CC1 (stereo unspecified),inactive
